{
  "source": "PubChem BioAssay (NCATS)",
  "note": "Records with an inconclusive call do not appear. Entries that show only a call come without a potency. Calls of active or inactive are those of the source. Calls come from the whole dose curve.",
  "data": [
    {"biological_target": "Bile acid receptor (Homo sapiens) (UniProt Q96RI1)", "sequence (Q96RI1 whole entry, looked up)": "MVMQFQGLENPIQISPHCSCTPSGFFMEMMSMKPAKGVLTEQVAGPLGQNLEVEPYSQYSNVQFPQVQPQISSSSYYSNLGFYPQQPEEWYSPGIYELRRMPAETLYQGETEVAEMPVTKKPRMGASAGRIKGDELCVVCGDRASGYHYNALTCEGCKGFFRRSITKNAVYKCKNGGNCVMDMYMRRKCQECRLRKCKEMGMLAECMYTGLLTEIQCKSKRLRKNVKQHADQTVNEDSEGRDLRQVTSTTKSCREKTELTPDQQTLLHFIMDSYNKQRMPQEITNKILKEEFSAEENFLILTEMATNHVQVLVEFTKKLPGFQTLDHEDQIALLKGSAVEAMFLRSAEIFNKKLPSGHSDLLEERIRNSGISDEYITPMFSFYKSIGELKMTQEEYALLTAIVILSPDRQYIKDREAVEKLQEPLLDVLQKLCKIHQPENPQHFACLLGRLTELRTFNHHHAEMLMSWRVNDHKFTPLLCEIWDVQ", "assay": "qHTS assay for small molecule antagonists of farnesoid X receptor signaling (AID 588526)", "details": "HEK293T FXR-UAS-bla, beta-lactamase ratio, antagonist mode; series mostly up to 76.7 µM", "text": "NIH Chemical Genomics Center [NCGC] U.S. Environmental Protection Agency [EPA] National Institutes of Environmental Health Sciences [NIEHS] National Toxicology Program [NTP] NCGC Assay Overview The farnesoid-X-receptor (FXR), a nuclear hormone receptor is highly expressed in liver, intestine, kidney and adrenal cortex. Natural ligands of FXR are the bile acids (Cholic acid, Chenodeoxy cholic acid etc). It is an important regulator of diverse metabolic pathways, including the bile acid homeostasis, lipid and glucose metabolisms. FXR regulates the expression of target genes by binding either as a monomer or as a heterodimer with RXR (retinoid X receptor). As FXR regulates a large number of target genes involved in bile acid, lipoprotein and glucose metabolisms, it is a potential pharmacological target for bile acid and lipid disorders. Thus screening environmental chemicals on FXR signaling can be used for the studies focused on metabolic syndrome, hepatic and intestinal toxicity etc.\nNCGC Assay Protocol Summary Using a beta-lactamase reporter-gene under control of Farnesoid X receptor (FXR) response element, a cell-based assay [GeneBLAzer FXR-UAS-bla assay developed by Invitrogen] was used to measure FXR ligands signaling. GeneBLAzer FXR-UAS-bla HEK293T cells were used with assay medium containing 10% dialyzed FBS. The assay was performed in clear bottom black Greiner 1536-well plates. Guggulsterone were used in the screen as the positive control. Library compounds were measured for their ability to inhibit the reporter gene activity. Compounds were screened in a titration series in 1536-well format. The fluorescence intensity (405 nm excitation, 460/530 nm emission) was measured using an EnVision plate reader. Data was normalized relative to Chenodeoxycholic acid (50 uM, 100%), and DMSO only wells (basal, 0%). Concentration-response titration points for each compound were fitted to the Hill equation yielding concentrations of half-maximal inhibition (IC50) and maximal response (efficacy) values. qHTS protocol for FXR beta-lactamase assay in antagonist mode [Step] [Parameter] [Value] [Description] 1. Reagent; 5 uL; 5000 cells/well 2. Incubation; 37 C for 5-7 hrs 3. Compounds; 23 nL; 0.59 nM to 92 uM 4. Controls (Guggulsterone, FXR antagonist); 23 nL, - One column of dose response, start 200 uM, 1:2 dilutions in duplicates 5. Agonist (Stimulator); 1uL; Chenodeoxycholic acid at 100 uM and 50 uM final concentrations 6. Incubation; 37 C for 16 hrs 7. Detection reagent; 1 uL of CCF4-dye 8. Incubation; RT for 2 hrs 9. Detection; Fluorescence; Envision plate reader", "values": [
      {"compound": "CSc1nnc(C(C)(C)C)c(=O)n1N", "Potency": "inactive"},
      {"compound": "CC(C)=CC1C(C(=O)OCc2coc(Cc3ccccc3)c2)C1(C)C", "note": "(stereo not given)", "Potency": "inactive"},
      {"compound": "CN(C)P(=O)(N(C)C)N(C)C", "Potency": "inactive"},
      {"compound": "CCSCCSP(=O)(OC)OC", "Potency": "inactive"},
      {"compound": "CC1(c2ccc(Oc3ccccc3)cc2)OC(=O)N(Nc2ccccc2)C1=O", "note": "(stereo not given)", "Potency": "35.5 µM (active)"},
      {"compound": "Brc1ccc(Br)cc1", "Potency": "inactive"},
      {"compound": "C#CCN1CC(=O)N(COC(=O)[C@@H]2[C@@H](C=C(C)C)C2(C)C)C1=O", "Potency": "inactive"},
      {"compound": "O=C(NC(=O)c1c(F)cccc1F)Nc1ccc(Cl)cc1", "Potency": "inactive"},
      {"compound": "COc1nn(C(=O)NS(=O)(=O)c2ccccc2OC(F)(F)F)c(=O)n1C", "Potency": "inactive"},
      {"compound": "CCC(C)n1c(=O)[nH]c(C)c(Br)c1=O", "note": "(stereo not given)", "Potency": "inactive"},
      {"compound": "CC1(C)[C@H](C(=O)O[C@H](C#N)c2cccc(Oc3ccccc3)c2)[C@@H]1/C=C(\\Cl)C(F)(F)F", "Potency": "inactive"},
      {"compound": "CCC(C)(NC(=O)c1cc(Cl)c(C)c(Cl)c1)C(=O)CCl", "note": "(stereo not given)", "Potency": "inactive"},
      {"compound": "CN/C(=N/[N+](=O)[O-])NCC1CCOC1", "note": "(stereo not given)", "Potency": "inactive"},
      {"compound": "CN1COCN(Cc2cnc(Cl)s2)/C1=N\\[N+](=O)[O-]", "Potency": "inactive"},
      {"compound": "CCOC(=O)C(Cl)Cc1cc(-n2nc(C)n(C(F)F)c2=O)c(F)cc1Cl", "note": "(stereo not given)", "Potency": "inactive"},
      {"compound": "CCS(=O)(=O)c1cccnc1S(=O)(=O)NC(=O)Nc1nc(OC)cc(OC)n1", "Potency": "inactive"},
      {"compound": "CNC(=O)Oc1cccc(N=CN(C)C)c1", "Potency": "inactive"},
      {"compound": "CC1=C(C(=O)Nc2ccccc2)SCCO1", "Potency": "inactive"},
      {"compound": "COc1cc(OC)nc(NC(=O)NS(=O)(=O)c2ncccc2OCC(F)(F)F)n1", "Potency": "inactive"},
      {"compound": "O=C/C(Cl)=C(/Cl)C(=O)O", "Potency": "44.7 µM (active)"},
      {"compound": "C=CC(=O)OCCCCCC(C)C", "Potency": "inactive"},
      {"compound": "O=C(NC(=O)c1c(F)cccc1F)Nc1cc(Cl)c(OC(F)(F)C(F)C(F)(F)F)c(Cl)c1F", "note": "(stereo not given)", "Potency": "inactive"},
      {"compound": "CC1(C)CN=C(NN=C(/C=C/c2ccc(C(F)(F)F)cc2)/C=C/c2ccc(C(F)(F)F)cc2)NC1", "Potency": "31.6 µM (active)"},
      {"compound": "CCNS(=O)(=O)C(F)(F)C(F)(F)C(F)(F)C(F)(F)C(F)(F)C(F)(F)C(F)(F)C(F)(F)F", "Potency": "inactive"},
      {"compound": "CCOP(=S)(OCC)SCC(=O)NC(C)C", "Potency": "inactive"},
      {"compound": "Oc1c(Br)c(Br)c(Br)c(Br)c1Br", "Potency": "28.2 µM (active)"},
      {"compound": "CC1COC(Cn2cncn2)(c2ccc(Oc3ccc(Cl)cc3)cc2Cl)O1", "note": "(stereo not given)", "Potency": "44.7 µM (active)"},
      {"compound": "CCNC(=O)NC(=O)/C(C#N)=N/OC", "Potency": "inactive"},
      {"compound": "CCOP(=S)(NC(C)C)Oc1ccccc1C(=O)OC(C)C", "note": "(stereo not given)", "Potency": "inactive"},
      {"compound": "Clc1ccc([C@]2(Cn3cncn3)C[C@@H](Br)CO2)c(Cl)c1", "Potency": "inactive"},
      {"compound": "CCCCCCCCCCCC#N", "Potency": "inactive"},
      {"compound": "C#CCC1=C(C)[C@H](OC(=O)[C@H]2[C@H](C=C(C)C)C2(C)C)CC1=O", "Potency": "inactive"},
      {"compound": "COP(=O)(OC)OC(Br)C(Cl)(Cl)Br", "note": "(stereo not given)", "Potency": "inactive"},
      {"compound": "COCC(=O)N(c1c(C)cccc1C)[C@H](C)C(=O)OC", "Potency": "inactive"},
      {"compound": "COP(=S)(OC)Oc1ccc([N+](=O)[O-])c(C)c1", "Potency": "inactive"},
      {"compound": "CCOP(=O)(NC(C)C)Oc1ccc(S(C)=O)c(C)c1", "note": "(stereo not given)", "Potency": "inactive"},
      {"compound": "Clc1ccc([C@@]2(Cn3cncn3)C[C@H](Br)CO2)c(Cl)c1", "Potency": "inactive"},
      {"compound": "CC(C)C1(C)N=C(c2ncccc2C(=O)O)NC1=O", "note": "(stereo not given)", "Potency": "inactive"},
      {"compound": "N#CCNC(=O)c1cnccc1C(F)(F)F", "Potency": "inactive"},
      {"compound": "O=C1NCCN1Cc1ccc(Cl)nc1", "Potency": "inactive"}
    ]}
  ]
}
